Values joined by “and” are separate entries in the source; they are usually repeats but may differ in a detail not shown here. Identical values can stand only once. About 250 (25%) of roughly 1,000 compounds were called active. Roughly 31% stayed inconclusive and do not appear here. These entries were drawn from the full list. Results with a measured potency or affinity are listed apart. Values without a mark were called inactive. The rule behind the calls is not given here.
experiment: T. gondii intracellular growth, IFN-gamma absent, dose response, cell-based (AID 1259420); conditions: Toxoplasma gondii growth in host cells, no IFN-gamma; at 19.5 µM unless noted;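 note: host cells were HeLa; final incubation lasted 72 hours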

| SMILES | max activity |
| --- | --- |
| COCC#Cc1ccc([C@@H]2[C@@H](CO)N3C(=O)CN(C(=O)c4ccncc4)C[C@@H]23)cc1 | -8.48% [at 10 µM] |
| CC(C)[C@H](CO)Nc1nc(Nc2ccc(C(=O)O)c(Cl)c2)c2ncn(C(C)C)c2n1 | -10.3% [at 10 µM] |
| O=C(NCc1ccccc1)C1CC2(CO1)CN(C(=O)c1ccc(F)cc1)c1ccccc12 (stereo unspecified) | -16.3% [at 10 µM] |
| O=C1N(CC2CC2)CCC12CCCN(Cc1cncc(Cl)c1)CC2 (stereo unspecified) | -16.7% [at 10 µM] |
| O=C(Nc1ccc(F)cc1)N1CC(=O)N2[C@@H](CO)[C@@H](c3ccc(C4=CCCC4)cc3)[C@@H]2C1 | 14.9% |
| N#C[C@@H]1N[C@H](CO)[C@H]1c1ccc(-c2cccc(F)c2)cc1 | 13.1% |
| CS(=O)(=O)N1CCN(C2CCOCC2)CC(C(=O)O)C1 (stereo unspecified) | -14.9% [at 5 µM] |
| CCOc1ccc(-c2nc(CN(c3ccc(OC)cc3)S(=O)(=O)c3cccs3)c(C)o2)cc1 | 18.6% [at 10 µM] |
| COc1ccc(-c2nc(CN(c3ccccc3OC)S(=O)(=O)c3ccccc3)c(C)o2)cc1 | -9.94% [at 0.6 µM] |
| CC(C)Oc1ccc(NC(=O)c2nc3c(n2C(C)C)CCN(C(=O)c2ccccc2)C3)cc1 | 12.7% [at 0.08 µM] |
| CCOC(=O)c1nn(Cc2ccccc2)c2c1CN(C(=O)CN1CC(c3ccccc3)CC1=O)CC2 (stereo unspecified) | -13.6% |
| O=C(C1CCOCC1)N1CC(=O)N2[C@@H](CO)[C@@H](c3ccc(C#CC4CCCCC4)cc3)[C@@H]2C1 | 14.6% |
| CC(C)C#Cc1ccc([C@H]2[C@@H](CO)N3C(=O)CN(C(=O)NC4CCCC4)C[C@H]23)cc1 | -5.62% [at 10 µM] |
| Cc1nc2ccccc2n1CC(O)Cn1c2ccccc2c2ccccc21 (stereo unspecified) | -12.4% |
| O=C(Cc1cccnc1)N1CC(=O)N2[C@H](CO)[C@H](c3ccc(C#CC4CCCCC4)cc3)[C@H]2C1 | -8.11% [at 0.3 µM] |
| CN(C)C(=O)COCc1cncc2c1CCN(c1ccccn1)C2 | -8.88% and 11.8% |
| Cc1ccccc1S(=O)(=O)N1CCCCN2[C@H](C1)[C@H](c1ccc(C#CCN(C)C)cc1)[C@@H]2CO | 20.9% [at 10 µM] |
| Clc1ccccc1CSc1nc(NC2CCCCC2)c2ccccc2n1 | 12.5% |
| CS(=O)(=O)N1CC(=O)N2[C@H](CO)[C@@H](c3ccc(Br)cc3)[C@H]2C1 | 4.03% |
| COc1cccc(-c2ccc(C3[C@H]4CNC[C@@H]3N4C(=O)NC3CCCCC3)cc2)c1 (stereo partly specified) | 28.1% |
| COc1cccc(-c2ccc(C3[C@H]4CNC[C@@H]3N4CC3CCCCC3)cc2)c1 (stereo partly specified) | 15.2% |

From PubChem BioAssay AID1259420 (Broad Institute, 2018)
